From PubChem BioAssay (NCATS)
Results filed as inconclusive are left out. Where a call stands in place of a potency, no number is given. Calls of active or inactive are those of the source. Unless noted, calls follow the shape of the dose curve; as a rule, active = well fitted curve in the direction sought with a large enough effect; inconclusive = small, poorly fitted or top-dose-only effect, or another doubt; inactive = no such curve, though single readings can be large; an effect the other way counts as inactive or inconclusive. Numbered stars: 1 amine (or outer) side, 2 acyl side, 3 side chain; on linkers, the order of the positions; unused ones are H or OH. Bridge positions count the residues as written; N and C are the ends. Square brackets hold non-standard residues; d marks the D form. Peptide text beside a SMILES is read from it. * marks the point of attachment. ξ: configuration not given here. ΔAla(Z-3-ureido) = NC(=O)N/C=C(\N)C(=O)O; X2 = NC1=NC(O)CC(C(N[*:1])C(=O)[*:2])N1; ξβ3hOrn = NCCCC(N)CC(=O)*; Orn = NCCC[CH](N)C(=O)O; Dap = NC[CH](N)C(=O)O

How the values were obtained:
[1] = S16 Schwann cell viability assay (CellTiter-Glo assay) (AID 624031); also: nearly all actives have a fitted effect of over 70% in size
Outline: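 Counter-screen for cytotoxicity: parental S16 rat Schwann cells lacking the PMP22 reporters, treated 24 h with compound, viability from cellular ATP by CellTiter-Glo luminescence, normalized to DMSO (0%) and no-cell wells.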

[2] = S16 Schwann cell PMP22 intronic element beta-lactamase assay (AID 624044; calls by dose curve; also: nearly all actives have a fitted effect of over 15% in size)
Outline: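 Beta-lactamase reporter under a PMP22 intronic regulatory element in stable S16 rat Schwann cells; 24 h compound exposure. 460 nm blue signal normalized between DMSO (0%) and potassium clavulanate, with 535 nm FRET tracking viability; curves classed by r2 and response.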

CP260 = experiment: qHTS profiling for inhibitors of Plasmodium falciparum proliferation (AID 504749); also: nearly all actives have a fitted effect of over 60% in size; settings: P. falciparum in erythrocytes, SYBR Green DNA, 72 h; series mostly up to 28.7 µM
Outline: (§1)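 Each compound contacts P. falciparum-infected red blood cells for 72 h at 37 C; lysis buffer (Tris, EDTA, saponin, Triton X, SYBR Green I) is added and fluorescence measured next morning; values normalized to controls.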

[3] = biological target: Luciferin 4-monooxygenase (Photinus pyralis) (UniProt P08659); experiment: Biochemical firefly luciferase enzyme assay for NPC (AID 624030); also: nearly all actives have a fitted effect of over 70% in size
Outline: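 Purified P. pyralis luciferase at 10 nM in 50 mM Tris Acetate (final), luminescence read within 5 minutes of enzyme addition to compounds. Activity normalised to PTC124 versus DMSO; concentration-response curves classed by r2, magnitude and activity.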

GB4 = experiment: qHTS profiling for inhibitors of Plasmodium falciparum proliferation (AID 504749); also: nearly all actives have a fitted effect of over 60% in size; settings: P. falciparum in erythrocytes, SYBR Green DNA, 72 h; series mostly up to 28.7 µM
Outline: as §1

W2 = experiment: as above; settings: P. falciparum in erythrocytes, SYBR Green DNA, 72 h; series mostly up to 28.7 µM
Outline: as §1

DIV14 = experiment: as above; settings: P. falciparum in erythrocytes, SYBR Green DNA, 72 h; series mostly up to 28.7 µM
Outline: as §1

DIV17 = experiment: as above; settings: P. falciparum in erythrocytes, SYBR Green DNA, 72 h; series mostly up to 28.7 µM
Outline: as §1

ICS = experiment: as above; settings: P. falciparum in erythrocytes, SYBR Green DNA, 72 h; series mostly up to 28.7 µM
Outline: as §1
Potency is read from the fitted curve at half-maximal effect.

Sequence of Luciferin 4-monooxygenase (Photinus pyralis) (P08659 whole entry, looked up): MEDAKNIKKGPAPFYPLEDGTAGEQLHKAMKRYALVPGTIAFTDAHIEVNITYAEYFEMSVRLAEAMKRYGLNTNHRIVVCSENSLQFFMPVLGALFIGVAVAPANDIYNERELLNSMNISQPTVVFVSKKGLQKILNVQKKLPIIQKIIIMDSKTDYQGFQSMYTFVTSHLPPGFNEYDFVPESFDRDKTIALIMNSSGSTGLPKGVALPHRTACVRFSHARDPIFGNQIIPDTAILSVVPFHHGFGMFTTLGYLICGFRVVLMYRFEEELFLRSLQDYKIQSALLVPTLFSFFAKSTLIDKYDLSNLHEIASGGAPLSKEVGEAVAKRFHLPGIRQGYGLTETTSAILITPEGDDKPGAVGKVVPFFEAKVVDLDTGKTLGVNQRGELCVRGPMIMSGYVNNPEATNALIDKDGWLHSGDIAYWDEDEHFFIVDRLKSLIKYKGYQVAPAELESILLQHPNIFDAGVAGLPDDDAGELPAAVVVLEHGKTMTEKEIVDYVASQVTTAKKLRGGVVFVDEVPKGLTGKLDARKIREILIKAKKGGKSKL

Compound	Potency [1]	Potency [2]	Potency (CP260)	Potency [3]	Potency (GB4)	Potency (W2)	Potency (DIV14)	Potency (DIV17)	Potency (ICS)
CCC1NC(=O)C(NC(=O)c2ncccc2O)C(C)OC(=O)C(c2ccccc2)NC(=O)C2CC(=O)CCN2C(=O)C(Cc2ccccc2)N(C)C(=O)C2CCCN2C1=O (centres undefined)	inactive	inactive	inactive						
NCCCC(N)CC(=O)NC1CNC(=O)C(C2CC(O)N=C(N)N2)NC(=O)/C(=C/NC(N)=O)NC(=O)C(CO)NC(=O)C(CO)NC1=O (stereo not drawn) (ξβ3hOrn-[Dap]SS[ΔAla(Z-3-ureido)][X2]; lactam 1-C; configuration not given here)	inactive	inactive	inactive	inactive	inactive	inactive			
CC(C)C[C@H](NC(=O)[C@@H](Cc1c[nH]c2ccccc12)NC(=O)[C@@H](Cc1ccc(O)cc1)NC(=O)[C@@H](CO)NC(=O)[C@@H](Cc1c[nH]c2ccccc12)NC(=O)C(Cc1cnc[nH]1)NC(=O)C1CCC(=O)N1)C(=O)N[C@@H](CCCN=C(N)N)C(=O)N1CCC[C@@H]1C(=O)NCC(N)=O (some centres undefined)	inactive	inactive	inactive		inactive	inactive	inactive	inactive	inactive
Cn1cc(O)nc1NC(=O)Nc1cccc(Cl)c1	inactive	inactive	inactive	inactive		inactive	inactive	inactive	inactive
CC(C)C(NC(=O)C(CC(=O)O)NC(=O)C(CCCCN)NC(=O)C(N)CCCN=C(N)N)C(=O)NC(Cc1ccc(O)cc1)C(=O)O (centres undefined) (H-RKDVY-OH; configuration not given here)	inactive	inactive		inactive	inactive	inactive	inactive	inactive	inactive
CC(=O)OCC(=O)[C@@]1(O)CCC2C3CCC4=CC(=O)CC[C@]4(C)C3=CC[C@@]21C (some centres undefined)	inactive		inactive		inactive	inactive	inactive	inactive	inactive
CC1(C)C(/C=C/C=C/C=C/C=C2\N(CCCCS(=O)(=O)O)c3ccc4ccccc4c3C2(C)C)=[N+](CCCCS(=O)(=O)[O-])c2ccc3ccccc3c21	inactive	inactive		28700 nM (active)	inactive		inactive	inactive	inactive
CC(C)CC(NC(=O)C(COC(C)(C)C)NC(=O)C(Cc1ccc(O)cc1)NC(=O)C(CO)NC(=O)C(Cc1c[nH]c2ccccc12)NC(=O)C(Cc1cnc[nH]1)NC(=O)C1CCC(=O)N1)C(=O)NC(CCCN=C(N)N)C(=O)N1CCCC1C(=O)NNC(N)=O (centres undefined)	inactive			inactive	inactive	inactive	inactive	inactive	inactive
CC(C)CC1NC(=O)C(CCCN)NC(=O)C(C(C)C)NC(=O)C2CCCN2C(=O)C(Cc2ccccc2)NC(=O)C(CC(C)C)NC(=O)C(CCCN)NC(=O)C(C(C)C)NC(=O)C2CCCN2C(=O)C(Cc2ccccc2)NC1=O (centres undefined) (cyclo(FPV[Orn]LFPV[Orn]L); configuration not given here)	4550 nM (active)	12600 nM (active)	0.9 nM (active)	inactive	0.5 nM (active)	0.2 nM (active)			0.3 nM (active)
C=CC1=C(C(=O)O)N2C(=O)[C@@H](NC(=O)C(N=O)c3csc(N)n3)[C@H]2SC1 (some centres undefined)	inactive	inactive	inactive	inactive	inactive		inactive	inactive	inactive
